Results filed as inconclusive are left out. The source made the active and inactive calls.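 Rule for the calls, unless noted: active = percent response above a set limit, the screen-wide mean plus 3 SD (cut at about 130% in these data); inactive = the rest.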
Tests used:
[1] = rapamycin-like changes in RPL19A-GFP expression – cell-based, S. cerevisiae, multiplex flow cytometry, primary screen (AID 1862; in the data active = percent of DMSO control GFP below about 86%;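 note: lower values mimic rapamycin by blocking the RPL19A rise seen in DMSO cells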); settings: S. cerevisiae RPL19A-GFP strain, flow cytometry fluorescence, 3 h; at 10 µM; stronger effect = lower value
[2] = TOR pathway GLN3 branch reporter MEP2-GFP changes – S. cerevisiae, multiplex flow cytometry, primary screen (AID 1867;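 active = GFP response, as percent of the DMSO control, above the screen-wide mean plus 3 SD, about 139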;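 note: median GFP channel fluorescence of barcode-gated MEP2-GFP cells measured by flow cytometry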); settings: S. cerevisiae MEP2-GFP strain, 3 h, at 10 µM, stronger effect = higher value, 100% means same as DMSO wells
[3] = TOR pathway RTG branch CIT2 reporter changes – S. cerevisiae, GFP fusion, multiplex flow cytometry, primary screen (AID 1870);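 note: barcoded CIT2-GFP strain pooled with four other GFP strains with rapamycin as positive control; median GFP fluorescence per well over plate mean of DMSO wells so 100% = DMSO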; settings: S. cerevisiae CIT2-GFP expression, 3 h, at 10 µM, stronger effect = higher value
[4] = TOR pathway LAP4-GFP level changes – S. cerevisiae, multiplex flow cytometry, primary screen (AID 1873;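 active = GFP signal, as percent of the solvent control, above the screen mean plus 3 SD, about 149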); settings: S. cerevisiae LAP4-GFP expression, 3 h, at 10 µM, stronger effect = higher value
[5] = yeast AGP1-GFP level changes, GLN3 branch – cell-based, multiplex flow cytometry, S. cerevisiae, primary screen (AID 1887;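 active = GFP signal above the screen-wide mean plus 3 SD, that is over about 124.5% of the solvent control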;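 note: AGP1-GFP fusion strain of S. cerevisiae within a five-strain barcoded multiplex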); settings: 3 h, at 10 µM, stronger effect = higher value
[6] = reduced mouse 2C T cell binding to pMHC/ICAM-1 vesicles – MLPCN validation set, flow cytometry, LFA-1/ICAM-1 modulator project, pilot screen (AID 2523;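 active = response below a set limit, under 55% cells CD8-positive and vesicle-bound, and CD8 cells' 90th-percentile brightness under 279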;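 for vesicle binding response: mean PE anti-B7-1 fluorescence of CD8+ cells relative to row control; 100% = QL9-loaded vesicles with DMSO vehicle in the same plate row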); settings: 2C mouse CD8+ T cells, at 7 µM, stronger effect = lower value; double positive events: measured here: CD8+/vesicle+ event percentage
[7] = biological target: Integrin beta-1 (Homo sapiens) + Integrin alpha-4 (Homo sapiens) (UniProt P13612+P05556); experiment: alpha4beta1 integrin LIBS antibody binding reduction – U937 cells, HUTS-21 mAb, flow cytometry, validation set, VLA-4 allosteric modulator project, pilot screen (AID 2674;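 active = inhibition above 50%, about 3 SD of the validation set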;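 note: antibody binding induced by the VLA-4 ligand LDV present at three times its Kd; 0% = LDV ligand with antibody and no compound and 100% = antibody without LDV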); settings: HUTS-21 LIBS mAb binding, at 6.7 µM, stronger effect = higher value, binding induced by LDV ligand
[8] = calorie-restriction mimetic ROS inhibitors, yeast – validation compound set, pilot screen (AID 2706;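 active = superoxide response below 65% of plate, a cut near 3 SD across the whole screen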;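 note: yeast exposed to compound for one week at 30 degrees C before staining; 100% = mean of all compound wells on the same plate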); settings: S. cerevisiae aging, superoxide DHE fluorescence; at 10 µM; stronger effect = lower value
[9] = biological target: Beta-adrenergic receptor kinase 1 (Homo sapiens) (UniProt P25098); experiment: GRK2 binders displacing RNA aptamer, biochemical, validation, human GRK2, bead flow cytometry (AID 488806;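 active = aptamer binding inhibition above 30%, about 3 SD of noise from non-fluorescent compounds; inactive = inhibition at or below 30%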); settings: bead-bound GRK2, FAM-aptamer displacement, at 10 µM, stronger effect = higher value
[10] = biological target: Beta-2 adrenergic receptor (Homo sapiens) (UniProt P07550); experiment: agonist-induced loss of surface beta2AR – cell-based, FAP fluorogen, flow cytometry, validation set, pilot screen (AID 504459;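 active = percent response above 42, roughly 3 SD of non-fluorescent test compounds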;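 note: agonist-driven loss of surface beta2AR via internalization measured by FAP dye flow cytometry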); settings: Am2.2-beta2AR cells, at 10 µM, stronger effect = higher value
[11] = biological target: AP-2 complex subunit beta (Homo sapiens) (UniProt P63010); experiment: beta-arrestin/AP2 interaction blockers – biochemical, validation set, GST-AP2 beads, flow cytometry, pilot screen (AID 504541;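 active = inhibition above 54%, about 3 SD of non-fluorescent compounds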;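 note: AP2 carries R879A mutation and is captured from E. coli lysate; bead-bound FITC arrestin peptide fluorescence measuring arrestin peptide binding to AP2; 0% = DMSO wells and 100% = excess unlabeled arrestin peptide control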); settings: FITC arrestin peptide, at 10 µM, stronger effect = higher value, AP2 beta2 appendage fragment, R879A mutant
[12] = cytosolic pH regulators acting via V-ATPase – S. cerevisiae, pHLuorin, HTS validation (AID 504600; in the data active = response above about 15%;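 note: plate controls were DMSO for no effect and reference compound for full effect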); settings: V-ATPase proton transport, at 10 µM, stronger effect = higher value
[13] = tested on: anti-desmoglein-3 scFv antibody binding to human DSG3; experiment: blockers of pathogenic pemphigus antibody–desmoglein-3 binding – biochemical, validation compound set, bead-based, flow cytometry, pilot screen (AID 588368;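 active = binding below the plate cutoff, the plate median minus 3 SD, with a reading above zero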;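 note: signal is the median channel fluorescence of bead-bound GFP antibody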); settings: Protein G beads, DSG3-Fc, scFv-GFP binding, at 10 µM, stronger effect = lower value
[14] = Nile Red efflux blockade in pump-expressing yeast – validation compound set, multiplex, phenotypic, pilot screen (AID 588506;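 active = efflux inhibition above 0.42, the validation set average plus 4 SD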;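 note: Nile Red retained in cells so higher fluorescence means more efflux inhibition; 0 = negative control wells and 1 = enniatin B 25 µM full block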); settings: S. cerevisiae pump-expressing triplex, Nile Red efflux flow cytometry; at 10 µM; stronger effect = higher value; the pumps come from Candida albicans
[15] = biological target: ATP-binding cassette sub-family B member 6 (Homo sapiens) (UniProt Q9NP58); experiment: blockers of ABCB6-driven porphyrin uptake – K562-ABCB6 cells, flow cytometry, validation set, pilot screen (AID 588550;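 active = inhibition above the screen-wide mean plus 3 SD, about 51%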;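 note: 0% = DMSO wells and 100% = benzethonium chloride 70 µM positive control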); settings: K562-ABCB6 porphyrin accumulation, 1 h, at 10 µM, stronger effect = higher value
[16] = AML differentiation inducers, ER-HoxA9 marrow cells – cell-based, GFP/MAC1 double positive, flow cytometry, validation set, primary screen (AID 588685;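 active = differentiation response of at least 50%, scaled between solvent and reference control, from cells with both markers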;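 note: compound exposure lasts four days before antibody staining and flow analysis; 0% = DMSO wells and 100% = 5 µM fulvestrant positive control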); settings: stronger effect = higher value, normalized: vehicle 0, fulvestrant 100

AP-2 complex subunit beta (Homo sapiens), sequence (P63010 whole entry, looked up, the tested form may be a part, one chain of several): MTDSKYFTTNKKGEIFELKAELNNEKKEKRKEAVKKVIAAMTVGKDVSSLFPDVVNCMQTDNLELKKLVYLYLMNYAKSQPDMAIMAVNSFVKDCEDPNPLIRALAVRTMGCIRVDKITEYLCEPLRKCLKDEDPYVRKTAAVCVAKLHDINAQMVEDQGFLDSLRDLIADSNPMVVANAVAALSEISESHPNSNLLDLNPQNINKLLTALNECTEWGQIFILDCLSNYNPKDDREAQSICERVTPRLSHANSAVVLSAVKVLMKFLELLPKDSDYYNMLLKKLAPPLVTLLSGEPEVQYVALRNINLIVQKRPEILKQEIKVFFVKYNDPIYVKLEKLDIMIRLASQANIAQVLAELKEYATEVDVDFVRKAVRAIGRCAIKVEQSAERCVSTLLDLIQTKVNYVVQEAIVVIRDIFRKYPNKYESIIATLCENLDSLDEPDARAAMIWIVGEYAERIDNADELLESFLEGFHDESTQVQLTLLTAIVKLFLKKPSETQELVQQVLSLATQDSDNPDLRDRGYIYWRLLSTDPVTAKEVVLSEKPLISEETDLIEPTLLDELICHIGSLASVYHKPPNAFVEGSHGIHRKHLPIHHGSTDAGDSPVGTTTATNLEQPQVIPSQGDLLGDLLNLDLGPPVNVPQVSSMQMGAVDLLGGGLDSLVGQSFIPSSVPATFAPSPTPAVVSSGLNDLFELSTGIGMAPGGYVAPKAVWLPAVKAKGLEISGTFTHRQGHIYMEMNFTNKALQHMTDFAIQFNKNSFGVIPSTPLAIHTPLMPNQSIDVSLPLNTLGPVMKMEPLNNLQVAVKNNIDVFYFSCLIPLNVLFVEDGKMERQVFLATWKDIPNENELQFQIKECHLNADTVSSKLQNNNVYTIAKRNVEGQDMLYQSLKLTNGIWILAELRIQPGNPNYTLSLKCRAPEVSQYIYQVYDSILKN
ATP-binding cassette sub-family B member 6 (Homo sapiens), sequence (Q9NP58 whole entry, looked up): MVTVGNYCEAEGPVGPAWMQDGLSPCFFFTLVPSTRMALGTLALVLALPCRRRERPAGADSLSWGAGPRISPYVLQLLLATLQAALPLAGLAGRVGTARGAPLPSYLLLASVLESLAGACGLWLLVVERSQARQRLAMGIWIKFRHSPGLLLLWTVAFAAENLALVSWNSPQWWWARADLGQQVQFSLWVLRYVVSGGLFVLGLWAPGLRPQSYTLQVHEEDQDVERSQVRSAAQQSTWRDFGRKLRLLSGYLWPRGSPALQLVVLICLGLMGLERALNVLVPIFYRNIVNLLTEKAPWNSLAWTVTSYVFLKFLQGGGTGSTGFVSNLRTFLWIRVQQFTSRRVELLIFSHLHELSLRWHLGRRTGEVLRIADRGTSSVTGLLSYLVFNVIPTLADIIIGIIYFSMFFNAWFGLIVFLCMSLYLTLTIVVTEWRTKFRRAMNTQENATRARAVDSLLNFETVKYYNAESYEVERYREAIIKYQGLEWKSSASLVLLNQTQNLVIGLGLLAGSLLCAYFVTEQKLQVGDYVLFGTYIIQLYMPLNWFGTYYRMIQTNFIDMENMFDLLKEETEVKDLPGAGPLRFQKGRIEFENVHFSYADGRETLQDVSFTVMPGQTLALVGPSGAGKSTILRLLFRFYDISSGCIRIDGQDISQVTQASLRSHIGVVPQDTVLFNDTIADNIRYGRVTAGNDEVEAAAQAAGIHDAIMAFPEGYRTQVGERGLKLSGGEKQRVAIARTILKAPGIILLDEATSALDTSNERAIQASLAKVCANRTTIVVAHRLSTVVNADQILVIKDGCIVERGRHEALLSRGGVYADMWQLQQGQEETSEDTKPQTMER
Beta-2 adrenergic receptor (Homo sapiens), sequence (P07550 whole entry, looked up): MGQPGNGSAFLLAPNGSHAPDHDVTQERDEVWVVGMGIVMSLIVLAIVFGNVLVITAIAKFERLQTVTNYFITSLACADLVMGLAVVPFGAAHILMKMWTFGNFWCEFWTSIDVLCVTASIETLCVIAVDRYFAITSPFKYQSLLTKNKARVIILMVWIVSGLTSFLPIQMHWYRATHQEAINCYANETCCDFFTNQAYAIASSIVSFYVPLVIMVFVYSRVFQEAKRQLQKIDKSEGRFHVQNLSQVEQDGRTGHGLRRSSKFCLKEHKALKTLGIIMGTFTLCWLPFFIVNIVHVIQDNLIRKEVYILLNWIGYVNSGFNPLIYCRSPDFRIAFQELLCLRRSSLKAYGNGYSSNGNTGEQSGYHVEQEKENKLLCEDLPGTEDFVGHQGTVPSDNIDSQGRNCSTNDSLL
Beta-adrenergic receptor kinase 1 (Homo sapiens), sequence (P25098 whole entry, looked up): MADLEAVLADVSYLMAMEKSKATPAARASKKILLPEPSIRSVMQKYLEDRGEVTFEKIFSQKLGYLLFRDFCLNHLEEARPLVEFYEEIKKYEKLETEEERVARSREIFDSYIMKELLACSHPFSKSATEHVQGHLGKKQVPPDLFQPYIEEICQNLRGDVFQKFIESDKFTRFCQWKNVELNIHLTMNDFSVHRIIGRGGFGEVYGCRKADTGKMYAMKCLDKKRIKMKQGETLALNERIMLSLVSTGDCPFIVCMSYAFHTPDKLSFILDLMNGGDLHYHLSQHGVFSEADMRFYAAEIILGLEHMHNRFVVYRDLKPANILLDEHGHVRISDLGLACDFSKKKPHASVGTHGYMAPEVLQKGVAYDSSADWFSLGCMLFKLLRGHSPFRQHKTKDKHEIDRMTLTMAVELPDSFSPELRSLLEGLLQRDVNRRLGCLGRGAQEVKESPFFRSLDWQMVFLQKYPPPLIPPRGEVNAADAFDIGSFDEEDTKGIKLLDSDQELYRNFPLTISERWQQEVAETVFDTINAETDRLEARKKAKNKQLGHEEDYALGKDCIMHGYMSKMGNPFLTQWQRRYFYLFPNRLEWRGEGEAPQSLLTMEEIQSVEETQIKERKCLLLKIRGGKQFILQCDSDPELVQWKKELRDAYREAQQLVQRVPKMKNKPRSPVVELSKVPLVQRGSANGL
Integrin beta-1 (Homo sapiens) + Integrin alpha-4 (Homo sapiens), sequence (P05556 whole entry, looked up): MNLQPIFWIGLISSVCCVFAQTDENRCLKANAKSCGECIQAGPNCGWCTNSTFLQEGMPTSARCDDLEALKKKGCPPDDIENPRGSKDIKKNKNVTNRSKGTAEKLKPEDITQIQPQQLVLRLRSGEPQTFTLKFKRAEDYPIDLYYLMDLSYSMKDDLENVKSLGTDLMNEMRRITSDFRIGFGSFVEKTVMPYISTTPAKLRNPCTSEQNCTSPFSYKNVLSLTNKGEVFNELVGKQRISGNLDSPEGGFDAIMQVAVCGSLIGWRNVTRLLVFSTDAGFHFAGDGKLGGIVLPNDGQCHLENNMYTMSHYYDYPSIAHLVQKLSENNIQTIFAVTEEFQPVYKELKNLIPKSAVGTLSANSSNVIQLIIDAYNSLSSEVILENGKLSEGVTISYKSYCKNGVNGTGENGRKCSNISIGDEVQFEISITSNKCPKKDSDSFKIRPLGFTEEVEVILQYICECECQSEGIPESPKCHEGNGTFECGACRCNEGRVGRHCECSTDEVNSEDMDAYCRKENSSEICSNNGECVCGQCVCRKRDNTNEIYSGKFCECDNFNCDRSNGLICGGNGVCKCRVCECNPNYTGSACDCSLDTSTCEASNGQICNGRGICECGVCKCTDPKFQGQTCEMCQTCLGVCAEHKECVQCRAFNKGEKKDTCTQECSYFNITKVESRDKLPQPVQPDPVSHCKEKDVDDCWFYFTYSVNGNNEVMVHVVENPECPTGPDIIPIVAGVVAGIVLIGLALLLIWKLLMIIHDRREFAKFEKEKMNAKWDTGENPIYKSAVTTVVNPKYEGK
Integrin beta-1 (Homo sapiens) + Integrin alpha-4 (Homo sapiens), sequence (P13612 whole entry, looked up): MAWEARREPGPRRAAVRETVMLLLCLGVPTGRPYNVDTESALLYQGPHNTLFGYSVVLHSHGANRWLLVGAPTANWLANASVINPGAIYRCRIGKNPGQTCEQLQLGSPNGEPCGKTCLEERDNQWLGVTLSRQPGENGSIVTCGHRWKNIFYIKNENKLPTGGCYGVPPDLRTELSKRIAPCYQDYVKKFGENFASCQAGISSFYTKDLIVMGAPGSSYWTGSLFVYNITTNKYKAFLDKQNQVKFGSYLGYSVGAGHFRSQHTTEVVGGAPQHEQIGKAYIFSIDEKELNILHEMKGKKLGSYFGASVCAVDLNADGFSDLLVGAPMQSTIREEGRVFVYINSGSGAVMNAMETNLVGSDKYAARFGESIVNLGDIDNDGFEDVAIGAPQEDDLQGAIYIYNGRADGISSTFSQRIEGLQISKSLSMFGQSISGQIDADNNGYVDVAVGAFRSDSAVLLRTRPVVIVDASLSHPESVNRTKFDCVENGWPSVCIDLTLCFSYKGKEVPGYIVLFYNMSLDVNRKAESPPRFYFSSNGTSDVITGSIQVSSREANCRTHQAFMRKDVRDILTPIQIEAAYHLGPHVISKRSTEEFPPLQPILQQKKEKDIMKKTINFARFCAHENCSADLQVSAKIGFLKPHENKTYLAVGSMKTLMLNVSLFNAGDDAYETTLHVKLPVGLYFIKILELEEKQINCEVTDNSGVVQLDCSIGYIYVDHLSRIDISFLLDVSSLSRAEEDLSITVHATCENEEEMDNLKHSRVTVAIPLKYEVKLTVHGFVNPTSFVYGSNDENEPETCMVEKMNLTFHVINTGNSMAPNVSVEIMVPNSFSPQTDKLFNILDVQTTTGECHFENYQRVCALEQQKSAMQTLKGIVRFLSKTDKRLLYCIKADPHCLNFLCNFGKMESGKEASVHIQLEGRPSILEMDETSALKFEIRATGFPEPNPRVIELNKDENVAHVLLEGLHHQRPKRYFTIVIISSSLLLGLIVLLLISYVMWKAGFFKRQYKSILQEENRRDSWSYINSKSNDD

Compound | percent of DMSO control GFP [1] | GFP response vs DMSO [2] | percent response of DMSO control [3] | GFP response vs DMSO [4] | GFP response, % of DMSO [5] | double positive events [6] [%] | vesicle binding response [6] | inhibition [7] | superoxide response (% of plate) [8] | aptamer binding inhibition [9] | response [10] | inhibition [11] | response [12] | binding (% of control) [13] | efflux inhibition (fraction of control) [14] | inhibition [15] | differentiation response [16]
O=C(N1CCCC1)C12CC3CC(C1)CC(C(=O)N1CCCC1)(C3)C2 | 99.5% (inactive) | 103% (inactive) | 101% (inactive) | 124% (inactive) | 101% (inactive) | 59.6 | 219% (inactive) | 9.13% (inactive) | 104% (inactive) | -1% (inactive) | -2.88% (inactive) | -3.27% (inactive) | 0.92% (inactive) | 101% (inactive) | 0.15 (inactive) | 3% (inactive) | -7.2% (inactive)
COc1ccccc1C(O)c1nccn1C (stereo unspecified) | 92% (inactive) | 127% (inactive) | 106% (inactive) | 79.8% (inactive) | 93.1% (inactive) | 76.2 | 282% (inactive) | 17.1% (inactive) | 81.3% (inactive) | 4% (inactive) | -3.43% (inactive) | 0.35% (inactive) | 24.9% (active) | 104% (inactive) | -0.35 (inactive) | 11% (inactive) | -7.37% (inactive)
COC(=O)c1cc(OC)c(OC)cc1NC(=O)CN1C(=O)c2ccccc2C1=O | 97.1% (inactive) | 113% (inactive) | 93.9% (inactive) | 118% (inactive) | 99.4% (inactive) | 54.6 | 150% (inactive) | -22.3% (inactive) | 103% (inactive) | -2% (inactive) | -5.28% (inactive) | -9.37% (inactive) | -5.26% (inactive) | 98.4% (inactive) | -0.03 (inactive) | 2% (inactive) | -23.2% (inactive)
Cc1coc2cc3oc(=O)c(CCC(=O)O)c(C)c3cc12 | 95.4% (inactive) | 101% (inactive) | 92% (inactive) | 147% (inactive) | 86.8% (inactive) | 58.9 | 223% (inactive) | -11.3% (inactive) | 109% (inactive) | 1% (inactive) | -0.85% (inactive) | 20.5% (inactive) | -3.3% (inactive) | 106% (inactive) | -0.17 (inactive) | 6% (inactive) | -2.4% (inactive)
CCc1cc(-c2[nH]ncc2-c2ccc3c(c2)OCO3)c(O)cc1O | 99.8% (inactive) | 102% (inactive) | 105% (inactive) | 95.1% (inactive) | 99.5% (inactive) | 58.3 | 13.8% (inactive) | 9.71% (inactive) | 92.1% (inactive) | 3% (inactive) | 4.41% (inactive) | -19.7% (inactive) | 0.5% (inactive) | 107% (inactive) | -0.34 (inactive) | 4% (inactive) | -3.4% (inactive)
N/C(=N\OC(=O)c1cccc(Br)c1)c1ccncc1 | 103% (inactive) | 105% (inactive) | 106% (inactive) | 111% (inactive) | 94.2% (inactive) | 62.9 | 166% (inactive) | 9.63% (inactive) | 106% (inactive) | -2% (inactive) | -7.41% (inactive) | 43.1% (inactive) | 4.2% (inactive) | 100% (inactive) | -0.115 (inactive) | 8% (inactive) | -4.57% (inactive)
COc1ccc2[nH]c(=O)c3c(c2c1)OC(C)(C)C=C3 | 93.7% (inactive) | 105% (inactive) | 89.1% (inactive) | 119% (inactive) | 95.1% (inactive) | 59.1 | 88% (inactive) | -3.16% (inactive) | 99.1% (inactive) | 4% (inactive) | 5.61% (inactive) | -1.86% (inactive) | 2.4% (inactive) | 101% (inactive) | 0.08 (inactive) | 6% (inactive) | 8.8% (inactive)
CCOCCn1c(C(C)O)nc2ccccc21 (stereo unspecified) | 105% (inactive) | 96.2% (inactive) | 111% (inactive) | 98% (inactive) | 104% (inactive) | 62.6 | 278% (inactive) | 20.3% (inactive) | 89.7% (inactive) | 1% (inactive) | -7.33% (inactive) | -8.14% (inactive) | 4.51% (inactive) | 95.3% (inactive) | 0.02 (inactive) | -3% (inactive) | 7.09% (inactive)

Reference: PubChem BioAssay
